# This is a sample that favours compounds with a hit; in the whole collection about 3.5% have one here.
# CRE Fsk mod = CRE-bla signaling modulation under forskolin stimulation; CHO CRE-bla reporter (cAMP response element driving beta-lactamase), forskolin EC10, beta-lactamase ratio; Potency, µM (series often up to 38.2 µM), hits mostly activators; hit rate 2.5% among 71,000; active = well fitted activation curve with a large enough effect in the signal ratio, with a control signal flat, not every such curve was filed as active; inconclusive = small, poorly fitted or top-dose-only effect, or effect the other way, or a change in a side signal; the % refers to the signal ratio
#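 Modulation of forskolin signalling: compounds in titration series added with EC10 NKH 477 to CHO cells carrying a CRE-driven beta-lactamase reporter, 3 h, 37C. CCF4 FRET ratio (460/530 nm, ex 405 nm) gives %activity and AC50.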
# Hsp90 Hop PPI = changes Hsp90-Hop TPR2A binding signal, up or down | Potency, µM (titrated, usually from 57 µM) | hit rate 0.44% among 71,000 | AlphaScreen TPR2A-His6 binding biotin-Hsp90 C-terminal peptide; active = well fitted curve in either direction with a large enough effect; inconclusive = small, poorly fitted or top-dose-only effect, or another doubt
# TSHR agonist = activates the human thyroid stimulating hormone receptor. P16473. HEK293-CNG-TSHR cells (CNG channel as cAMP sensor), membrane potential dye, cAMP. Potency, µM (highest dose often 57.1 µM), hits mostly activators. hit rate 0.48% among 73,000. AID 926; active = well fitted activation curve with a large enough effect in the main read-out, with a control signal flat, not every such curve was filed as active; inconclusive = small, poorly fitted or top-dose-only effect, or a change in a side signal; inactive = no such curve, though single readings can be large or run the other way; reference of the percent scale not stated here;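 note: the control signal comes from parental cells without the receptor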
#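 HEK 293 cells stably expressing TSHR and a cAMP-gated CNG channel; parental CNG-only cells as counterscreen. Cells preloaded 60 min with membrane potential dye plus 100 uM RO 20-1724, then compound 30 min; fluorescence read at 590 nm.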
# IkB sig inh = inhibitors of IkB signaling in ABC-DLBCL cells. Potency, µM (top dose mostly 57.1 µM). ABC-DLBCL IkBa-CBG/CBR dual luciferase ratio, 4 h; response scale: scaled: untreated 0%, proteasome inhibitor 100%. hit rate 0.04% among 110,000; active = well fitted curve in the direction sought with a large enough effect in the signal ratio, not every such curve was filed as active; inconclusive = small, poorly fitted or top-dose-only effect, or a change in a side signal; the % refers to the signal ratio;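 note: the direction sought is a rising ratio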
#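 Curves were fitted separately to fusion (green), unfused (red) and ratio luminescence, then classed by r2, magnitude and activity. Cells: OCI-Ly3, 4 h compound plus doxycycline at 37C; 10 uM MG-132 defined full response.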
# HEK293 cAMP cs = raises cAMP in parental HEK293 cells, TSHR agonist counter-screen; parental HEK293 CNG cAMP sensor, membrane potential fluorescence; Potency, µM (titrated, usually from 57.1 µM), hits mostly activators; hit rate 2.5% among 73,000; AID 938; note: nearly all actives have a fitted effect of over 55% in size
#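 Parental HEK 293 cells stably expressing a cAMP-gated CNG channel were loaded with membrane potential dye containing 100 uM RO 20-1724 for 60 min. Compound added for 30 min; depolarization read as fluorescence intensity at 590 nm.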
# parental cAMP = raises cAMP in parental HEK293 cells lacking TSH receptor; 150 tested, under 10 active; AID 953; parental HEK293 CNG biosensor, cAMP membrane potential fluorescence; activity change, negative = inhibition, % at 32.9 µM; shares compounds with TSHR agonist
# Hits are given with their value; 0 = inactive; ? = inconclusive; - = not tested or not shown; [ ] = another dose, or the depositor's remark. Unless noted, calls come from the whole dose curve; as a rule, active = well fitted curve in the direction sought with a large enough effect; inconclusive = small, poorly fitted or top-dose-only effect, or another doubt; inactive = no such curve, though single readings can be large; an effect the other way counts as inactive or inconclusive.
SMILES,CRE Fsk mod,Hsp90 Hop PPI,TSHR agonist,IkB sig inh,HEK293 cAMP cs,parental cAMP
COc1ccc(-n2[nH]c(C)cc2=O)cc1,0,0,0,0,0,-
CCOc1ccc(N(CC(=O)NC(C)(C)C)S(=O)(=O)c2c(C)noc2C)cc1,0,0,0,0,0,0
C[C@H]1COC(=O)[C@H](Cc2ccccc2)NC(=O)[C@@H](C)COC(=O)[C@H](Cc2ccccc2)NC1=O,-,-,0[11.4 µM],-,0[11.4 µM],-
CC(C)(C[C@@]1(C)NC(=O)NC1=O)OCc1ccccc1,0[7.6 µM],0[11 µM],0[11.4 µM],0[11.4 µM],0[11.4 µM],-
CC(c1ccco1)N(C(=O)c1ccc(Cl)s1)c1ccccn1 (stereo not drawn),0,0,?,0,?,0
COc1ccc(F)cc1S(=O)(=O)n1cc(C)nc1-c1ccccc1,0,?,0,0,0,0
C=C(C)Cn1c(-c2ccccc2)nc2ccccc21,0[7.6 µM],0[11 µM],3.2µM,0,0[11.4 µM],?
CN1C(=O)C2C=CC1C1C(=O)N(c3ccccc3)C(=O)C21 (stereo not drawn),0,0,0,0,0,0
O=C1N(c2ccccc2)C2CS(=O)(=O)CC2N1c1ccc(Cl)c(Cl)c1 (stereo not drawn),-,-,0,-,0,0
CC1Oc2ccccc2N(CC(=O)c2cccc(Cl)c2)C1=O (stereo not drawn),0,0,?,0,?,-
NC(=O)c1nsc(C(=O)N(CC(=O)NCc2ccc3c(c2)OCO3)C2CCCC2)c1N,0,0,13µM,0,0,0
CCCC(=O)C1=C(SCC)CC(C)(C)C(C(=O)OC)C1=O (stereo not drawn),0,0,?,0,?,0
COCCn1c(=O)c(CCc2ccccc2)nc2cnc(N3CCN(C)CC3)nc21,0,0,?,0[11.4 µM],?,-
Cc1cc(C)n(S(=O)(=O)c2cc(C(=O)O)c(Cl)cc2Cl)n1,0,0,16µM,0,0,0
COc1ccc(N(C)S(=O)(=O)c2cccc(C(=O)NC3=NCCS3)c2)cc1,0,0,25µM,0,0,0
COc1cccc(OC)c1NC(=O)Cc1nn(C)c(=O)c2ccccc12,0,0,0,0,0,-
CCCn1c(CCCNC(=O)c2ccccc2OC)nc2ccccc21,-,-,-,0,-,-
COc1c2c(nc3ccccc13)O[C@@H]([C@@](C)(O)CO)C2,0,0,-,0,0,-
O=C(Nc1ccccn1)c1cccc(S(=O)(=O)N2CCOCC2)c1,0,0,0,0,0,-
Cc1nn(-c2ccccc2)c(N2CCCC2)c1/C=N/n1cnc2scc(-c3ccccc3)c2c1=O,0,0,3.2µM,?,0,0

# Screening results: PubChem, National Center for Advancing Translational Sciences (NCATS)
